Reference: PubChem BioAssay AID1159580 (chemical genetic matrix, 2015)
The whole screen tested about 5,500 compounds, of which about 2,000 (36%) were called active. Another 18% or so got no clear call; they are omitted. No stated cut-off is given here; in the data, active means normalized growth mostly below about 0.91 (no sharp cut-off); inconclusive means no clear call, values can overlap the other calls; inactive means mostly above about 0.92. The list shows a part of the results.

Test: chemical genetic growth profiling, strain panel (AID 1159580);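 further: tested at 20 µM; growth read once vehicle control cultures reached saturation at 30 °C; 1 = growth at the plate median or of vehicle wells; lower values mean less growth of the strain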
Conditions: growth OD
[1] = S. cerevisiae deletion strains, locus YDL101C, strain DUN1, active compounds read low
[2] = S. cerevisiae deletion strains, locus YHR030C, strain SLT2, active compounds read low
[3] = S. cerevisiae deletion strains, locus YAR019C, strain CDC15, active compounds read low
[4] = S. cerevisiae deletion strains, locus YBL105C, strain PKC1, active compounds read low
[5] = S. cerevisiae deletion strains, locus YBR135W, strain CKS1, active compounds read low
[6] = S. cerevisiae deletion strains, locus YBR136W, strain MEC1, active compounds read low
[7] = S. cerevisiae deletion strains, locus YBR160W, strain CDC28, active compounds read low
[8] = S. cerevisiae deletion strains, locus YDL017W, strain CDC7, active compounds read low
[9] = S. cerevisiae deletion strains, locus YDL028C, strain MPS1, active compounds read low
[10] = S. cerevisiae deletion strains, locus YDL108W, strain KIN28, active compounds read low
[11] = S. cerevisiae deletion strains, locus YDL132W, strain cdc53, active compounds read low
[12] = S. cerevisiae deletion strains, locus YDL214C, strain PRR2, active compounds read low
[13] = S. cerevisiae deletion strains, locus YDR052C, strain DBF4, active compounds read low
[14] = S. cerevisiae deletion strains, locus YDR054C, strain cdc34, active compounds read low
[15] = S. cerevisiae deletion strains, locus YDR226W, strain ADK1, active compounds read low
[16] = S. cerevisiae deletion strains, locus YDR477W, strain SNF1, active compounds read low
[17] = S. cerevisiae deletion strains, locus YER123W, strain YCK3, active compounds read low
[18] = S. cerevisiae deletion strains, locus YER133W, strain GLC7, active compounds read low
[19] = S. cerevisiae deletion strains, locus YFL009W, strain cdc4, active compounds read low
[20] = S. cerevisiae deletion strains, locus YFL029C, strain CAK1, active compounds read low
[21] = S. cerevisiae deletion strains, locus YFR003C, strain YPI1, active compounds read low
[22] = S. cerevisiae deletion strains, locus YFR019W, strain FAB1, active compounds read low
[23] = S. cerevisiae deletion strains, locus YFR028C, strain CDC14, active compounds read low
[24] = S. cerevisiae deletion strains, locus YGR040W, strain KSS1, active compounds read low
[25] = S. cerevisiae deletion strains, locus YGR052W, strain FMP48, active compounds read low
[26] = S. cerevisiae deletion strains, locus YGR092W, strain DBF2, active compounds read low
[27] = S. cerevisiae deletion strains, locus YHR079C, strain IRE1, active compounds read low
[28] = S. cerevisiae deletion strains, locus YHR082C, strain KSP1, active compounds read low
[29] = S. cerevisiae deletion strains, locus YHR205W, strain SCH9, active compounds read low
[30] = S. cerevisiae deletion strains, locus YIL147C, strain SLN1, active compounds read low
[31] = S. cerevisiae deletion strains, locus YJL095W, strain BCK1, active compounds read low
[32] = S. cerevisiae deletion strains, locus YJL128C, strain PBS2, active compounds read low
[33] = S. cerevisiae deletion strains, locus YJL157C, strain FAR1, active compounds read low
[34] = S. cerevisiae deletion strains, locus YJR016C, strain ILV3, active compounds read low
[35] = S. cerevisiae deletion strains, locus YJR066W, strain TOR1 (second series), active compounds read low
[36] = S. cerevisiae deletion strains, locus YJR066W, strain TOR1, active compounds read low
[37] = S. cerevisiae deletion strains, locus YKL048C, strain ELM1, active compounds read low
[38] = S. cerevisiae deletion strains, locus YKL067W, strain YNK1, active compounds read low
[39] = S. cerevisiae deletion strains, locus YKL101W, strain HSL1, active compounds read low
[40] = S. cerevisiae deletion strains, locus YKL193C, strain SDS22, active compounds read low
[41] = S. cerevisiae deletion strains, locus YKL203C, strain TOR2, active compounds read low
[42] = S. cerevisiae deletion strains, locus YLR113W, strain HOG1, active compounds read low
[43] = S. cerevisiae deletion strains, locus YLR133W, strain CKI1, active compounds read low
[44] = S. cerevisiae deletion strains, locus YLR403W, strain SFP1, active compounds read low
[45] = S. cerevisiae deletion strains, locus YML070W, strain DAK1, active compounds read low
[46] = S. cerevisiae deletion strains, locus YMR001C, strain CDC5, active compounds read low
[47] = S. cerevisiae deletion strains, locus YMR205C, strain PFK2 (second series), active compounds read low
[48] = S. cerevisiae deletion strains, locus YMR277W, strain FCP1, active compounds read low
[49] = S. cerevisiae deletion strains, locus YNL006W, strain LST8, active compounds read low
[50] = S. cerevisiae deletion strains, locus YNL020C, strain ARK1, active compounds read low
[51] = S. cerevisiae deletion strains, locus YNL161W, strain CBK1, active compounds read low
[52] = S. cerevisiae deletion strains, locus YNL183C, strain NPR1, active compounds read low
[53] = S. cerevisiae deletion strains, locus YNL207W, strain RIO2, active compounds read low
[54] = S. cerevisiae deletion strains, locus YNL222W, strain SSU72, active compounds read low
[55] = S. cerevisiae deletion strains, locus YNL307C, strain MCK1 (second series), active compounds read low
[56] = S. cerevisiae deletion strains, locus YOL078W, strain AVO1, active compounds read low
[57] = S. cerevisiae deletion strains, locus YOL136C, strain PFK27, active compounds read low
[58] = S. cerevisiae deletion strains, locus YOR061W, strain CKA2, active compounds read low
[59] = S. cerevisiae deletion strains, locus YOR119C, strain RIO1, active compounds read low
[60] = S. cerevisiae deletion strains, locus YOR231W, strain MKK1, active compounds read low
[61] = S. cerevisiae deletion strains, locus YOR329C, strain SCD5, active compounds read low
[62] = S. cerevisiae deletion strains, locus YPL031C, strain PHO85, active compounds read low
[63] = S. cerevisiae deletion strains, locus YPL153C, strain RAD53, active compounds read low
[64] = S. cerevisiae deletion strains, locus YPL204W, strain HRR25, active compounds read low
[65] = S. cerevisiae deletion strains, locus YPL209C, strain IPL1, active compounds read low
[66] = S. cerevisiae deletion strains, locus YPL256C, strain CLN2, active compounds read low
[67] = S. cerevisiae deletion strains, locus YPR025C, strain CCL1, active compounds read low
[68] = S. cerevisiae deletion strains, locus YPR106W, strain ISR1, active compounds read low
[69] = S. cerevisiae deletion strains, locus YPR111W, strain DBF20, active compounds read low
[70] = S. cerevisiae deletion strains, strain NNK1, active compounds read low
[71] = S. cerevisiae deletion strains, strain TSCII, active compounds read low

Measured: normalized growth

CC(=O)c1ccc(Sc2ccccn2)c([N+](=O)[O-])c1
inactive: S. cerevisiae deletion strains, locus YAL013W, strain DEP1, active compounds read low 0.996 | S. cerevisiae deletion strains, locus YBR229C, strain ROT2, active compounds read low 1 | S. cerevisiae deletion strains, locus YCL061C, strain MRC1, active compounds read low 1.02 | [1] 1.01 | S. cerevisiae deletion strains, locus YDR150W, strain NUM1, active compounds read low 0.985 | S. cerevisiae deletion strains, locus YEL061C, strain CIN8, active compounds read low 0.974 | S. cerevisiae deletion strains, locus YGR078C, strain PAC10, active compounds read low 0.986 | [2] 0.71 | S. cerevisiae deletion strains, locus YHR087W, strain rtc3, active compounds read low 1.01 | S. cerevisiae deletion strains, locus YJL187C, strain SWE1, active compounds read low 0.98 | S. cerevisiae deletion strains, locus YJR043C, strain POL32, active compounds read low 1.01 | S. cerevisiae deletion strains, locus YJR075W, strain HOC1, active compounds read low 0.973 | S. cerevisiae deletion strains, locus YKL190W, strain CNB1, active compounds read low 0.997 | S. cerevisiae deletion strains, locus YLR039C, strain RIC1, active compounds read low 0.849 | S. cerevisiae deletion strains, locus YLR058C, strain SHM2 (second series), active compounds read low 0.991 | S. cerevisiae deletion strains, locus YLR085C, strain ARP6, active compounds read low 0.835 | S. cerevisiae deletion strains, locus YLR262C, strain YPT6, active compounds read low 0.822 | S. cerevisiae deletion strains, locus YML094W, strain GIM5, active compounds read low 0.983 | S. cerevisiae deletion strains, locus YMR219W, strain ESC1, active compounds read low 0.983 | S. cerevisiae deletion strains, locus YMR263W, strain SAP30, active compounds read low 0.993 | S. cerevisiae deletion strains, locus YMR307W, strain GAS1, active compounds read low 1.04 | S. cerevisiae deletion strains, locus YNL128W, strain TEP1, active compounds read low 0.967 | S. cerevisiae deletion strains, locus YNL153C, strain GIM3, active compounds read low 0.98 | S. cerevisiae deletion strains, locus YNL298W, strain CLA4 (second series), active compounds read low 0.934 | S. cerevisiae deletion strains, locus YNL322C, strain KRE1, active compounds read low 0.966 | S. cerevisiae deletion strains, locus YNR030W, strain Alg12, active compounds read low 0.99 | S. cerevisiae deletion strains, locus YOL006C, strain TOP1, active compounds read low 0.747 | S. cerevisiae deletion strains, locus YPL055C, strain LGE1, active compounds read low 0.976 | S. cerevisiae deletion strains, locus YPL241C, strain CIN2, active compounds read low 1.01 | S. cerevisiae deletion strains, locus YPR135W, strain CTF4, active compounds read low 0.927 | S. cerevisiae strains, strain wild type, active compounds read low 0.984

CC(=O)c1ccc(Sc2ccccc2)c([N+](=O)[O-])c1
active: [3] 0.877 | [4] 0.878 | [5] 0.864 | [6] 0.874 | [7] 0.876 | [8] 0.879 | [9] 0.885 | [1] 0.873 | [10] 0.876 | [11] 0.87 | [13] 0.898 | [14] 0.845 | [15] 0.857 | [19] 0.868 | [20] 0.87 | [21] 0.874 | [23] 0.865 | [26] 0.387 | [2] 0.75 | [30] 0.875 | [32] 0.778 | [34] 0.882 | [37] 0.753 | [40] 0.869 | [42] 0.698 | [46] 0.858 | [48] 0.859 | [49] 0.855 | [51] 0.869 | [53] 0.861 | [54] 0.876 | [56] 0.861 | [61] 0.881 | [65] 0.872 | [66] 0.782 | [67] 0.884 | [68] 0.866 | [69] 0.838 | [70] 0.853 | [71] 0.86
inactive: [12] 0.792 | [16] 0.788 | [17] 0.799 | [18] 0.874 | [22] 0.88 | [24] 0.78 | [25] 0.784 | [27] 0.813 | [28] 0.859 | [29] 0.773 | [31] 0.756 | [33] 0.818 | [35] 0.823 | [36] 0.811 | [38] 0.788 | [39] 0.753 | [41] 0.814 | [43] 0.79 | [44] 0.756 | [45] 0.809 | [47] 0.772 | [50] 0.803 | [52] 0.798 | [55] 0.772 | [57] 0.772 | [58] 0.815 | [59] 0.835 | [60] 0.788 | [62] 0.785 | [63] 0.79 | [64] 0.773

O=[N+]([O-])c1ccc(Sc2ccccc2)c([N+](=O)[O-])c1
active: [3] 0.862 | [4] 0.894 | [5] 0.874 | [6] 0.884 | [7] 0.896 | [8] 0.89 | [9] 0.888 | [1] 0.876 | [10] 0.88 | [11] 0.867 | [12] 0.695 | [14] 0.83 | [15] 0.858 | [19] 0.847 | [20] 0.866 | [21] 0.886 | [26] 0.271 | [2] 0.492 | [29] 0.522 | [30] 0.885 | [32] 0.757 | [34] 0.877 | [37] 0.71 | [38] 0.691 | [39] 0.662 | [40] 0.876 | [42] 0.396 | [43] 0.717 | [46] 0.868 | [47] 0.678 | [48] 0.868 | [49] 0.87 | [51] 0.864 | [53] 0.859 | [54] 0.88 | [56] 0.867 | [57] 0.65 | [61] 0.884 | [65] 0.883 | [66] 0.428 | [67] 0.893 | [68] 0.849 | [69] 0.812 | [70] 0.796 | [71] 0.853
inactive: [13] 0.913 | [16] 0.75 | [17] 0.685 | [18] 0.803 | [22] 0.84 | [23] 0.899 | [24] 0.784 | [25] 0.706 | [27] 0.655 | [28] 0.719 | [31] 0.673 | [33] 0.748 | [35] 0.756 | [36] 0.748 | [41] 0.785 | [44] 0.758 | [45] 0.689 | [50] 0.733 | [52] 0.708 | [55] 0.704 | [58] 0.768 | [59] 0.806 | [60] 0.64 | [62] 0.73 | [63] 0.723 | [64] 0.727
